Out of some 420,000 compounds screened, about 50,000 (12%) were called active. Roughly 26% stayed inconclusive and do not appear here. The list comes from a sample in which actives are over-represented; it also holds similar structures and randomly drawn compounds. A call without a number means that no potency is given here. Values without a mark were called inactive. The call rests on the fitted dose curve; in most records, active means well fitted inhibition curve with a large enough effect; inconclusive means small, poorly fitted or top-dose-only effect; inactive means flat fitted curve, though single readings scatter.
Potency means the concentration at half of the fitted maximal effect.

This assay in a line: qHTS for Inhibitors of human tyrosyl-DNA phosphodiesterase 1 (TDP1): qHTS in cells in presence of CPT. Further: nearly all actives have a fitted effect of over 55% in size. The settings on record: chicken DT40 Tdp1-/-;hTDP1 cells + 20 nM CPT, ATP luminescence, 48 h; series mostly up to 46.2 µM. In outline:
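Cell growth measured by CellTiter-Glo luminescence after a minimum 48 h, 37 C compound exposure with 20 nM CPT in Tdp1-knockout DT40 cells stably expressing hTDP1, seeded 400/well; qHTS titration format.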
Background: Quantitative high-throughput screening tests each substance at several concentrations.
Consider `CCNC(=O)c1cc2n(n1)CCCN(Cc1ccc(C)cc1)C2=O`, for which the Potency entry is “inactive”. Consider `COc1ccccc1C1CN(CCNC(=O)C2=CCCC2)Cc2ccccc2O1` (stereo unspecified), for which the activity change, negative = growth inhibition is -9.51% [at 9.04 µM]. Take `Cn1c(SCC(=O)N2CCCc3ccccc32)nc2ccccc2c1=O`: the Potency was 7.31 µM (active). The same measure, in the same setting: then `Cn1nnnc1SCc1cc(=O)[nH]c2ccccc12`, with “inactive”. Turning to `CCOCc1nnc(NC(=O)CCC2CCCCC2)s1`, the Potency entry was “inactive”. In the case of `COc1ccccc1-c1ccc(C(=O)N(C)C(C)c2ccon2)c(N2CCN(c3ccccc3F)CC2)n1` (stereo unspecified), the activity change, negative = growth inhibition is 15.9% [at 9.04 µM]. For the molecule `COc1ccc(-c2c3c(=O)n(C)c(=O)n(C)c3cn2-c2cccc(OC)c2)cc1`, the Potency was 29.1 µM (active). On the same count and under the same terms, as for `Cc1cc(OCc2ccc(C(=O)Nc3ccc(C(=O)O)cc3)o2)ccc1Cl`, the entry is “inactive”.

In the case of `CSc1ccccc1C(=O)NCc1ccccc1`, the Potency entry was “inactive”. On the same count and under the same terms, then `O=C(Nc1ccc(OCCO)cc1)c1csc([C@H]2C[C@H](O)[C@@H](CO)O2)n1`, with “inactive”; and `Cc1ccc(Cn2cc(CN3CC(N4CCN(C)CC4)CS3(=O)=O)nn2)cc1` (stereo unspecified), with “inactive”. On the same count and under the same terms, as for `O=C(O)CCCC(=O)N1N=C(c2ccco2)CC1c1ccco1` (stereo unspecified), the entry is “inactive”. Regarding `COc1ccc(N2CCN(c3cc(C)nc4nncn34)CC2)cc1`, the Potency is 13 µM (active). On the same count and under the same terms, as for `Cc1ccc(S(=O)(=O)CCC(=O)OCC(=O)NCCc2ccc(S(N)(=O)=O)cc2)cc1`, the entry is “inactive”; as for `O=C(/C=C/c1c(F)cccc1Cl)Nc1nn[nH]n1`, “inactive”. Still for that read-out and setting: as for `COc1ccccc1C(=O)Nc1ccnn1C1CCN(C(=O)C(C)(C)C)CC1`, the entry is “inactive”.

On to `CC(Sc1nncs1)C(=O)NCc1ccc2c(c1)OCO2` (stereo unspecified), for which the Potency result is “inactive”.

Regarding `COc1ccc(CNS(=O)(=O)c2ccc(-c3cnc(C4CC4)o3)cc2)cc1`, the Potency is 14.6 µM (active). On the same count and under the same terms, as for `CCc1c(O)nc(SCC(=O)N2CCCCC2)n(-c2ccccc2C)c1=O`, the entry is “inactive”; as for `CN1CCN(c2ccc(S(=O)(=O)N3CCCCC3)cc2NC(=O)Cc2ccccc2F)CC1`, “inactive”; as for `COc1ccc(CNC(=O)CN2CCC(n3nnc4cc(F)ccc43)CC2)cc1`, “inactive”.

`COC(=O)C1CCCCN1C(=O)c1ccc(OC2CCN(C(C)=O)CC2)c(OC)c1` (stereo unspecified): the Potency entry was “inactive”. Same read-out and setting: as for `C/C(=N\NC(=O)c1ccccc1F)c1ccccn1`, the figure is 3.26 µM (active). On the same count and under the same terms, as for `Cc1cc(/C=C2/SC(=O)N(CC(=O)N3CCCC3)C2=O)c(C)n1C`, the entry is “inactive”. Still for that read-out and setting: then `NC(=O)c1nsc(C(=O)N(CCCN2CCOCC2)C(C(=O)NC2CCCCC2)c2ccc(Cl)cc2)c1N` (stereo unspecified), with “inactive”.

Consider `O=C(Cc1cccs1)Nc1cccc(-c2nc3ccccc3[nH]2)c1`, for which the Potency entry is “inactive”.

For the origin of these results see PubChem BioAssay AID686979 (National Center for Advancing Translational Sciences (NCATS), 2013).
